The whole screen tested about 1,300 compounds, of which about 140 (11%) were called active. How the calls were made is not given here. Only a sample is shown. Measured potencies and affinities stand elsewhere.
molecular target: Prostaglandin E2 receptor EP2 subtype (Homo sapiens) (UniProt P43116); assay: EP2 receptor modulators, dose response, cell-based, human EP2, PGE2 EC50 shift (AID 1421); conditions: EP2-expressing cells, PGE2 EC50 shift by compound; at 20 µM
Sequence (P43116 whole entry, looked up): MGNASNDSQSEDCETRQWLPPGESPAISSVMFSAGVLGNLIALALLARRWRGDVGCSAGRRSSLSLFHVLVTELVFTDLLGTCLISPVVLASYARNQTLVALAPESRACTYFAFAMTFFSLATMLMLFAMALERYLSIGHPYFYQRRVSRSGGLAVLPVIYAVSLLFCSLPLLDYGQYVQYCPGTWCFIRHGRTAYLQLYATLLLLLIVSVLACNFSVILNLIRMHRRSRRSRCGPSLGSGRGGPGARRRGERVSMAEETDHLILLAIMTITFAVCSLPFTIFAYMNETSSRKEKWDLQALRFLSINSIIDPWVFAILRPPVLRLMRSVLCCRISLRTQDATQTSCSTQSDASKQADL

PGE2 EC50 with compound, inactive:
C=CCn1c(SCc2c(C)noc2C)nc2sc(C)c(C)c2c1=O 0.57 nM
C=CCn1c(SCC(N)=O)nc(C)cc1=O 0.82 nM
CC(=O)Nc1ccc(C2=NN(c3ccccc3)C(c3cccs3)C2)cc1 (stereo not given) 0.32 nM
CCCCCn1c(CN2CCN(c3cc(Cl)ccc3C)CC2)nc2c1c(=O)[nH]c(=O)n2C 1.94 nM
Brc1ccc(Cn2c(-c3cncs3)nc3ccccc32)cc1 0.43 nM
CCn1c2ccccc2c2cc(/C=N/n3c(C)nnc3C)ccc21 0.04 nM
Cc1ccccc1OCc1nc2ccccc2c(=O)n1/N=C/c1ccco1 0.61 nM
CN(c1ccccc1)C1CCCCC1NS(=O)(=O)c1ccc(Cl)cc1 (stereo not given) 0.38 nM
N#CCSc1nc2c(c(C3CC=CCC3)c1C#N)CCC2 (stereo not given) 0.5 nM
CSc1ccccc1NC(=O)COc1ccc(Cl)cc1C 0.35 nM
CN(CC(=O)Nc1ccccc1-c1ccccc1)Cc1ccccc1Cl 0.6 nM
C(=N\N1CCN(C2c3ccccc3-c3ccccc32)CC1)/c1cccnc1 0.43 nM
COC(=O)c1c(NC(NC(=O)C(C)C)C(Cl)(Cl)Cl)sc2c1CCCC2 (stereo not given) 0.51 nM
O=C(O)CSc1cc(-c2ccccc2)nc2ccccc12 1.19 nM
N/C(CSc1nc(-c2ccccc2)c(-c2ccccc2)o1)=N\O 0.37 nM
C=CCC(=O)OCCCCCCOc1ccc(C(=O)O)cc1 0.73 nM
CC(C)Oc1ccc(/C=C(/NC(=O)c2ccccc2)C(=O)NCCC(=O)O)cc1 0.98 nM
Cc1ccc(C(=O)OCC(=O)Nc2ccccc2Sc2ccccc2)cc1C 0.26 nM
CN(/N=C/C=C/c1ccccc1)C1=NS(=O)(=O)c2ccccc21 0.14 nM
CCC(C)(C)n1nnnc1C(c1ccncc1)N1CCC(Cc2ccccc2)CC1 (stereo not given) 1.27 nM
CC1=CC(C)(C)N(S(=O)(=O)c2ccc(C)cc2)c2cc(C)ccc21 0.39 nM
CC1(c2cc([N+](=O)[O-])cc([N+](=O)[O-])c2)CC(C)(C)N(C(=O)c2ccccc2)c2ccccc21 (stereo not given) 0.35 nM
CCOP(=O)(OCC)c1nc(-c2ccccc2)oc1NCc1ccccc1 0.36 nM
O=C(O)c1cccc(NN=C2c3ccccc3-c3ccccc32)c1 0.74 nM
O=c1c2oc3ccccc3c2[nH]c(=S)n1-c1ccccc1 1.48 nM
CN=C1CC(SC)=C1c1ccc(C)cc1 2.68 nM
Cc1cc(O)c(C=O)c2c1C(=O)Oc1c(C)c(O)c3c(c1O2)C(O)OC3=O (stereo not given) 0.42 nM
O=C(NNc1ccc([N+](=O)[O-])cc1[N+](=O)[O-])C1C2CCCCC21 (stereo not given) 1.49 nM
CCOC(=O)C1=C(C)N(C)C(C)=C(C(=O)OCC)C1c1ccsc1 0.71 nM
O=C(Oc1ccc(-c2nccc(-c3ccccn3)n2)cc1)c1cccc(C(F)(F)F)c1 1.38 nM
FC(F)(F)c1cccc(-c2cc3ccccc3nc2N2CCCC2)c1 0.54 nM
CCCCOc1cc(C)nc(NCc2ccccc2)n1 0.31 nM
COc1cnc(SCc2c(Cl)cccc2Cl)nc1Cl 0.18 nM
COC(=O)CSc1nc2c(c(C3CC=CCC3)c1C#N)CCC2 (stereo not given) 0.61 nM
Cn1c(=O)c2c(nc(CN3CCN(c4ccccc4)CC3)n2Cc2c(F)cccc2Cl)n(C)c1=O 0.37 nM
CCn1c(=NC(=O)c2ccc(S(=O)(=O)N3CCOCC3)cc2)sc2cccc(OC)c21 1.76 nM
Cn1c(=O)c2c(nc(SCC(=O)N3CCc4ccccc4C3)n2C)n(C)c1=O 0.76 nM
COc1cccc(N=c2oc3c(C)ncc(CO)c3cc2C(=O)Nc2ccccc2OC)c1 0.96 nM
COc1cc2ccccc2cc1C(=O)NC(=S)Nc1cc(C(=O)O)ccc1C 58.1 nM
Cc1cc2cc3c(cc2nc1SCC(=O)OC(C)C)OCO3 0.21 nM
Cc1cc(SCC(=O)c2ccccc2)nc2ccccc12 1.19 nM
C=CCSc1nc(N(CC)CC)c2sccc2n1 0.61 nM
O=c1c2ccccc2n(Cc2ccc(Cl)cc2)c(=O)n1Cc1ccco1 0.38 nM
Cc1cccc(Cn2c(=O)n(Cc3ccco3)c(=O)c3ccccc32)c1 0.31 nM
CCOC(=O)c1sc2nccc(N(C)C)c2c1N=CNOCc1ccccc1 0.21 nM
c1ccn(-c2ncnc3sc4c(c23)CCCC4)c1 0.38 nM
CSc1nnc2c3ccccc3c3ccccc3c2n1 0.24 nM
Fc1ccccc1Nc1nc2c(s1)CCc1ccccc1-2 0.26 nM
C=C[C@@](C)(O)CCC1C(=C)C[C@H](O)C2C(C)(C)CCCC12C (stereo not given in full) 0.59 nM
CCOC(=O)CSc1nc(Cc2ccccc2)nc2ccccc12 0.35 nM
COC(=O)CSc1nc(Cc2ccccc2)nc2ccccc12 0.17 nM
CCN(Cc1cc(Cl)cc(C)c1O)Cc1c(O)ccc2ccccc12 0.73 nM
Cc1ccc(-c2cccc(C(=O)NCc3ccccc3)n2)c2ccccc12 0.42 nM
COC(=O)c1c(C)nc2ccccc2c1-c1ccccc1 0.22 nM
CCCn1c(C)nc2c(c1=O)c1nc3ccccc3nc1n2CCC1=CCCCC1 0.36 nM
O=C(Nc1cccc(Cl)c1N1CCCCC1)c1ccc2c(c1)OCCO2 0.26 nM
CCCCOc1ccccc1NC(=O)c1scc2c1OCCO2 0.31 nM
CCOC(=O)c1c(NC(=O)CSc2nnnn2CC)sc(C)c1C 0.73 nM
O=C(Nc1ccccc1)c1nn(-c2cccc(C(F)(F)F)c2)ccc1=O 0.1 nM
O=C(COc1ccccc1)Nc1ccccc1N1CCN(c2ccccc2)CC1 0.2 nM
O=C(Cc1ccccc1)Nc1ccccc1N1CCN(c2ccccc2)CC1 0.28 nM
CN(C)c1ncc(S(=O)(=O)c2ccccc2)c(-c2ccccc2Cl)n1 0.23 nM
O=C(CSc1nc2ccccc2o1)Nc1ccccc1N1CCCCCC1 0.53 nM
O=C(c1ccccc1O)N1N=C(c2ccccc2)CC1(O)C(F)(F)F (stereo not given) 0.51 nM
N#Cc1sc2nc(N3CCCCC3)c3c(c2c1N)CCCC3 0.26 nM
NC(=O)c1sc2nc(N3CCCCC3)c3c(c2c1N)CCCC3 0.08 nM
Cc1ccc(S(=O)(=O)n2c3ccc(Cl)cc3c3nc(C)sc32)cc1 0.13 nM
Cc1cccc(C)c1OCc1nnc(SCC(=O)Nc2nccs2)n1-c1ccccc1 0.57 nM
CC(=O)c1ccc2c(c1)c1ccccc1n2CC(C)C 0.19 nM
Cc1cc([N+](=O)[O-])c(C)c(Br)c1C 0.91 nM
O=C(O)c1nc2nc(Cl)c(Cl)nc2[nH]1 0.87 nM
O=C(CNCC1CCCCC1)Nc1ccccc1N1CCCCC1 0.57 nM
O=C(Nc1ccccc1N1CCCCC1)c1cccc(F)c1 0.33 nM
O=C(Nc1ccccc1N1CCCCC1)c1cccc([N+](=O)[O-])c1 0.3 nM
O=C(Nc1ccccc1Oc1ccccc1)c1cnccn1 0.75 nM
CC1CCN(c2ccccc2NC(=O)c2ccc(F)cc2)CC1 0.3 nM
O=C(Nc1ccccc1N1CCCC1)c1cc2ccccc2o1 0.19 nM
O=C(Nc1ccccc1N1CCCCC1)c1ccc2nccnc2c1 0.08 nM
O=C(Nc1ccccc1N1CCCCC1)c1ccc(F)cc1 0.41 nM
CCOC(=O)c1c(N)sc(-c2ccccc2)c1C 0.8 nM
O=C(CO/N=C/c1ccccc1)N1c2ccccc2Oc2ccccc21 0.59 nM
CC1CCN(c2nc3c(c(=O)[nH]c(=O)n3C)n2CC(C)CSc2nnnn2-c2ccccc2)CC1 (stereo not given) 0.73 nM
COC(=O)c1cc2occc2n1Cc1cccc(C)c1 0.36 nM
CCc1nc2c(cnn2-c2ccc(Cl)cc2)c(=O)n1-c1ccc(OC)cc1 1.12 nM
COc1ccc(Cl)cc1-n1c(C)ccc1C 0.33 nM
CCCCc1nc(SCCOC)c2c(=O)n(C)c(=O)n(C)c2n1 0.46 nM
CCC(=O)Oc1ccc(C(CC)C(CC)c2ccc(OC(=O)CC)cc2)cc1 (stereo not given) 0.53 nM
O=c1c2ccccc2c(=O)n(Cc2ccccc2)n1Cc1ccccc1 0.08 nM
CC(=O)Oc1ccc2ccccc2c1C(NC(=O)Cc1ccccc1)c1ccccc1 (stereo not given) 0.32 nM
COc1ccc(CSC2=C(C#N)C(=O)NC3(CCCCC3)S2)cc1 0.76 nM
COc1ccc(C(=O)Nc2ccccc2N2CCCCC2)cc1[N+](=O)[O-] 0.44 nM
O=C(Nc1ccccc1N1CCCCC1)c1ccc(Cl)c([N+](=O)[O-])c1 0.55 nM
Cc1cccc(-n2c(CCc3ccccc3)nnc2SCC(=O)c2ccccc2)c1 0.19 nM
COc1ccccc1C(CC(=O)c1ccccc1)CC(=O)c1ccccc1 0.61 nM
O=c1[nH]c(=S)c2c(n1-c1ccccc1)CCC2 1.62 nM

From PubChem BioAssay AID1421 (Emory University Molecular Libraries Screening Center, 2008)
